Among the data in PubChem BioAssay (NCI) are growth values, retold here.

“And” between values parts separate entries of the source, which are not always exact repeats. Equal entries are not always repeated. About 83,000 compounds went through this panel and 20% of them were active in at least one assay; those are over-represented in the sample as a whole.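 Compound tested at a single concentration for 48 hours in 96-well plates; a percent growth value below 10 was scored as active.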 Values without a mark were called inactive. The source made the active and inactive calls.

This experiment concerns MDA-MB-468 breast. The experiment can be described thus: NCI-60 one-dose screen, 48 h (100 = growth as untreated, 0 = no growth, -100 = all killed). As to conditions: 10 µM unless noted.
On to `CO[C@H]1C[C@@H]2CC[C@@H](C)[C@@](O)(O2)C(=O)C(=O)N2CCCC[C@H]2C(=O)O[C@H]([C@H](C)C[C@@H]2CC[C@@H](OC(=O)C(C)(CO)CO)[C@H](OC)C2)CC(=O)[C@H](C)/C=C(\C)[C@@H](O)[C@@H](OC)C(=O)[C@H](C)C[C@H](C)\C=C/C=C/C=C/1C`, for which the growth was 0.224% (active).
The same measure for `Cc1cc(N(CCNc2ccnc3cc(Cl)ccc23)Cc2ccco2)nc(Cl)n1`: -33.5% (active); for `CC/C=C\C[C@@H]1C/C=C2/C(=O)C=C[C@H]2C/C=C\CCCC(=O)O1`: -63.3% (active).
The same measure for `C=C1C(=O)O[C@H]2[C@H]1CC/C(COC(=O)c1c[nH]c3ccccc13)=C\CC[C@@]1(C)O[C@@H]21`: -68.5% (active); for `O=C1CC[C@H](c2ccc(O)c3c2C(=O)[C@@H]2O[C@@H]2C3=O)c2cccc(O)c21`: -64.8% (active); for `CC[C@H]1[C@@H]2C=C[C@@H]3[C@H]4C/C=C\C(=O)NCCC[C@@H]5NC(=O)/C(=C(O)/C=C/[C@@H]4C[C@@H]3[C@H]2C[C@H]1C)C5=O`: 76.8%.
As to `CS(=O)(=O)Nc1cc(-c2ccc3ncc(C#N)c(N[C@H](CO)c4ccccc4)c3c2)cnc1Cl`, the growth was 14.5%.
The same measure for `Cc1cccc(N=Cc2ccccc2O)c1C`: 103%.
The same measure for `C=C(C)[C@@H]1CC[C@]2(C)[C@H](CC[C@@H]3[C@@H]([C@@](C)(O)CCC=C(C)C)CC[C@]32C)[C@@]1(C)CCC(=O)N1CCN(C)CC1`: -82.2% [100 µM] (active).
In the case of `O=C1C=CC(=O)N1c1cccc2c1CCCC2`, the growth is 95.1%.
The same measure for `CCCCOC(=O)OCc1cc(=O)c(O)co1`: 97.5%; for `O=C(Nc1ccc(C(=O)O)c(O)c1)c1ccccc1`: 105% and 104%; for `CNc1ccc2c(c1)c1ccccc1n2C`: 102%.
The same measure for `CC(C(=O)O)(C1CCCCC1)C1(O)CCCCC1` (stereo unspecified): 106%.
The same measure for `O=C(NC[C@H](O)CO)c1ccncc1Nc1ccc(I)cc1F`: 103%; for `CN(C)CC1C(=O)O[C@H]2[C@H]1CC/C(COC(=O)NCc1ccc(Cn3c(=O)sn(CCCI)c3=O)cc1)=C\CC[C@@]1(C)O[C@@H]21` (stereo partly specified): -73.3% (active); for `C[C@H]1[C@@H]2[C@H]3CC[C@@H]4[C@@]5(C)Cc6c([nH]c7ccccc67)C(C)(C)[C@@H]5CC[C@@]4(C)[C@]3(C)CC[C@]23CO[C@]1(C)[C@@H](C(=O)/C=C/c1ccccn1)C3`: 99.3%.
`COc1cccc2cc(N(C)c3nc(C)nc4c3CCC4)ccc12`: the growth is 18%.
The same measure for `Cc1ccc(N=Nc2ccccc2)cc1`: 95.2%; for `O=C(NCc1ccccc1)c1cccc([N+](=O)[O-])c1`: 93.8%.
In the case of `Cc1cn(-c2cc(NC(=O)c3cncc(C#Cc4cnc5ccc(OCCCS(C)(=O)=O)nn45)c3)cc(C(F)(F)F)c2)cn1`, the growth is -22.5% (active).
The same measure for `CCN(CC)CCCC(C)N/C(=C1\C(=O)NC(=O)\C1=C(/NC(C)CCCN(CC)CC)c1cccc(OC)c1)c1cccc(OC)c1` (stereo unspecified): -42.6% (active).
The same measure for `Cc1c(CN2CCN(C(=O)[C@H](C)O)CC2)sc2c(N3CCOCC3)nc(-c3cnc(N)nc3)nc12`: -49.6% (active); for `CC1=C/C(=C(\c2ccc(N(C)C)cc2)c2ccc([N+](C)(C)C)cc2)C=CC1=[N+](C)C`: 70.6%.
Consider `NC(N)=N/N=C/c1ccccc1`, for which the growth was 94.2%.
The same measure for `COc1cccc(-c2nc(SCC(=O)Nc3ccc(C(=O)/C=C/c4ccc(OC)c(OC)c4)cc3)[nH]c(=O)c2C#N)c1`: 65.7%.
